The nature of assay [1]: small molecules captured by biotinylated probe aFSTL3 – biochemical, small-molecule microarray, fluorescence 635/667, stem cell growth factor project, primary screen (AID 1064).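 Further: measures binding of the biotinylated anti-FSTL3 antibody to printed compounds.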 The conditions noted are these: higher = more signal.
The nature of assay [2]: binders from COS7 lysate, DM2A8 probe, primary screen, torsin A project, cell lysate, small-molecule microarray, fluorescence 635/667 (AID 1065). The conditions noted are these: higher = more signal, COS7 lysate expressing mutant human TOR1A.
Assay [3] is described as follows: small molecules captured by biotinylated probe aFGF2 – biochemical, small-molecule microarray, fluorescence 635/667, stem cell growth factor project, primary screen (AID 1067).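 Further: measures binding of biotinylated aFGF2 protein to printed compounds on slides; z-score merges feature fluorescence and signal-to-noise across triplicate slides.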 The conditions noted are these: higher = more signal.
A short description of assay [4]: small molecules captured by biotinylated probe aFGF10 – biochemical, small-molecule microarray, fluorescence 635/667, stem cell growth factor project, primary screen (AID 1071).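 Further: score merges 667 nm spot intensity and signal to noise from triplicate slides.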 The conditions noted are these: higher = more signal.
In assay [5] the target is Neurogenic locus notch homolog protein 2 (Homo sapiens) (UniProt Q04721). The assay can be described thus: small molecules binding Notch2 protein – biochemical, small-molecule microarray, 635 nm fluorescence, stem cell growth factors, primary screen (AID 1073). The note with it: higher = more signal.
Assay [6] has as its target Pro-neuregulin-1, membrane-bound isoform (Homo sapiens) (UniProt Q02297). The assay can be described thus: small molecules binding neuregulin-1 protein – biochemical, small-molecule microarray, fluorescence 635/667, psychiatric disease protein project, primary screen (AID 1075).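 Further: score combines 667 nm spot fluorescence with signal to noise.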 The conditions noted are these: NRG1 binding, 635 nm fluorescence, higher = more signal.
In assay [7] the test system is Neuregulin-1 EGF-like domain. The assay can be described thus: small molecules binding NRG1 EGF domain – biochemical, small-molecule microarray, 635 nm fluorescence, primary screen (AID 1081).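 Further: binding of the protein to compounds printed on small-molecule microarray slides.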 The conditions noted are these: higher = more signal.
The nature of assay [8]: FRG1 expression reporter modulators in myotubes – cell-based, C2C12 myotubes, firefly/Renilla luciferase, luminescence, FRG1 inhibition for FSHD, primary screen (AID 1084). The conditions noted are these: FRG1 promoter luciferase, higher = more signal, called active from +8 up or from −8 down.
A short description of assay [9]: small molecules captured by biotinylated probe aFST – biochemical, small-molecule microarray, fluorescence 635/667, stem cell growth factor project, primary screen (AID 1086).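 Further: score merges 667 nm fluorescence with signal-to-noise of each printed compound spot.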 The conditions noted are these: higher = more signal.
Assay [10] in a line: binders of probe aHhip on microarray, primary screen, stem cell growth factor project, biochemical, small-molecule microarray, fluorescence 635/667 (AID 1087).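 Further: score merges spot fluorescence at 667nm with spot signal to noise ratio.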 The conditions noted are these: higher = more signal.

Calls of active or inactive are those of the source.

Sequence of Pro-neuregulin-1, membrane-bound isoform (Homo sapiens) (Q02297 whole entry, looked up, the tested form may be a part, canonical isoform): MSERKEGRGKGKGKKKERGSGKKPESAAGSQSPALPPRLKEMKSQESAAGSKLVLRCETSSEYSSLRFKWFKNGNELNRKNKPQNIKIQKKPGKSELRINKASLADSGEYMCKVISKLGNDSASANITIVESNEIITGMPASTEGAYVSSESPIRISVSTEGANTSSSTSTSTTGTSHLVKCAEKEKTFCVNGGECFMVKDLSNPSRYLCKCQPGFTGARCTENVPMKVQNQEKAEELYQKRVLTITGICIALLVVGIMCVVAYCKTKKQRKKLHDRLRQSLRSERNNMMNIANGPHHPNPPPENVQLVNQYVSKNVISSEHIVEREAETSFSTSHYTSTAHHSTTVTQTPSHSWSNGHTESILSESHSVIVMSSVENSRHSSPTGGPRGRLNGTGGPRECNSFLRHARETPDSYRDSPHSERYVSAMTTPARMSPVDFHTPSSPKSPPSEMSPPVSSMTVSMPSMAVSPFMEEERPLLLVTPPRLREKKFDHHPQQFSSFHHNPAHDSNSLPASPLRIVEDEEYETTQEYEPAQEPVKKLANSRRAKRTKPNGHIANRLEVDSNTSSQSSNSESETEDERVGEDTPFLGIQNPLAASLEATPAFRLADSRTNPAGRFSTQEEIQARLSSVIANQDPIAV
Sequence of Neurogenic locus notch homolog protein 2 (Homo sapiens) (Q04721 whole entry, looked up, canonical isoform): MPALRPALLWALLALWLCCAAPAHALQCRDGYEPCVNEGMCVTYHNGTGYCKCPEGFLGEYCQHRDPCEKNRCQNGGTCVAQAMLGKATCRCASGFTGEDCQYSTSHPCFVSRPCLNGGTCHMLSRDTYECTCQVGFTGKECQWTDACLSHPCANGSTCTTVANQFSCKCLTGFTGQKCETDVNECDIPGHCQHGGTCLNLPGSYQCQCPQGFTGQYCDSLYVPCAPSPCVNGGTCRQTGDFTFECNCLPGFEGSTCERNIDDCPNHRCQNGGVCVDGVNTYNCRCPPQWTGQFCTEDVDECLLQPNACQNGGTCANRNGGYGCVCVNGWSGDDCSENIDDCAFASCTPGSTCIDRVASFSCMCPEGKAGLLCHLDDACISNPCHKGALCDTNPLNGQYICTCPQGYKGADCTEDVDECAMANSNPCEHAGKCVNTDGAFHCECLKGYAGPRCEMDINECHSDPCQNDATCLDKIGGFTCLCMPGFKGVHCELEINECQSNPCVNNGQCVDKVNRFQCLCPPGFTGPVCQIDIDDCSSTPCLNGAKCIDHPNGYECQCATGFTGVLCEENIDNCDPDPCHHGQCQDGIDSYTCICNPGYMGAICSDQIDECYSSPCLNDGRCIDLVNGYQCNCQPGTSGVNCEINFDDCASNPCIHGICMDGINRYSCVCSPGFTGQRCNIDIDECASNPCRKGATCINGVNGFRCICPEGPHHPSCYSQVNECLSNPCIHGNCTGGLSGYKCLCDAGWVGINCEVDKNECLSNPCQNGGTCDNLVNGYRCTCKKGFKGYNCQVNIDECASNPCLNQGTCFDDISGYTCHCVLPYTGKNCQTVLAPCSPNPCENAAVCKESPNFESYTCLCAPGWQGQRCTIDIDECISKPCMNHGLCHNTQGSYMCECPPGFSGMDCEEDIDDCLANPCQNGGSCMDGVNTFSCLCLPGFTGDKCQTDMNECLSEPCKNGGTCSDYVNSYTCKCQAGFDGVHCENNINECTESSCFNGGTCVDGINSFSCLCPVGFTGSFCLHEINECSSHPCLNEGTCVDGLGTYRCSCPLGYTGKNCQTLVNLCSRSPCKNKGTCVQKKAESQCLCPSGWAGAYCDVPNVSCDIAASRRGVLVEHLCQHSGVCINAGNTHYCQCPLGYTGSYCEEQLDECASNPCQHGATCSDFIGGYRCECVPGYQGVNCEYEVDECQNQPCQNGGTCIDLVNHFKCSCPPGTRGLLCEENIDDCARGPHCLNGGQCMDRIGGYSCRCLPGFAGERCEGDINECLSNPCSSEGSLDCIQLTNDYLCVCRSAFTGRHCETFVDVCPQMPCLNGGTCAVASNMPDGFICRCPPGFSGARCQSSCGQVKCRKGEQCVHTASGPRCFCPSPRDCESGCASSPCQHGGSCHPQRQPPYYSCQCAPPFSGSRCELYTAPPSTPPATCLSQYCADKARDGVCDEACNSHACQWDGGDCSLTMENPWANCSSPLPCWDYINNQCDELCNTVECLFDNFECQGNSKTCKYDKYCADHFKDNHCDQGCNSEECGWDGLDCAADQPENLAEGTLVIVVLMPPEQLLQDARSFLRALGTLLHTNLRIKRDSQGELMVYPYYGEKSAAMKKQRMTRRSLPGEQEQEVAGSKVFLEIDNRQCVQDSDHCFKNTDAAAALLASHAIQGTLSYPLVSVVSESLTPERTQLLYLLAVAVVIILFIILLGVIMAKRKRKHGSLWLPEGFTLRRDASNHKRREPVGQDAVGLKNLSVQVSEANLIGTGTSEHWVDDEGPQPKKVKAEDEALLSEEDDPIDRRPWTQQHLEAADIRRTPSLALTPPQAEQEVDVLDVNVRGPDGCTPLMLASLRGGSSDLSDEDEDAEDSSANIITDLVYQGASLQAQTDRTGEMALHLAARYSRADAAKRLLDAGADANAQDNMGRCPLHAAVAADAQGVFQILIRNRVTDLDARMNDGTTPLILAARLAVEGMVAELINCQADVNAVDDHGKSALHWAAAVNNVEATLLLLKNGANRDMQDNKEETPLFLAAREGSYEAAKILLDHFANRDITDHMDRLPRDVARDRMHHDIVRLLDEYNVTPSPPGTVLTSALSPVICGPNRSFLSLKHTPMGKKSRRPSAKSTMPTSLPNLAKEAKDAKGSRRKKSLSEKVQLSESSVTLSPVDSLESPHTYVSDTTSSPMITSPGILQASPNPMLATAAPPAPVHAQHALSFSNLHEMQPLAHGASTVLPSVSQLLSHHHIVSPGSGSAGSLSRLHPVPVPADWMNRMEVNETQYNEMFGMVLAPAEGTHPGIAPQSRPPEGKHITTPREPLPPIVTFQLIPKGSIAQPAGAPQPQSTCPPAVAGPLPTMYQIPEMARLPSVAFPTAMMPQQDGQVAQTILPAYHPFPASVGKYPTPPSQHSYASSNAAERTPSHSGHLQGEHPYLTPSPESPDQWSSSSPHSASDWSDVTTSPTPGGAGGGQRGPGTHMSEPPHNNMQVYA

Consider `O=C1C[C@@H](O)[C@@H](O)[C@@H]2[C@@H]3C(=O)N(Cc4ccccc4)C(=O)[C@@H]3CC[C@H]12`, for which the composite z-score in assay [1] was -0.344; in [2] it was 0.49; in assay [3], -0.129; in [4] it was 0.339; in assay [5] it was 0.438; in [6], 0.235. Moreover, the composite z-score in assay [7] was 0.632; in assay [9], 0.256; in [10], 0.0053. Moreover, in assay [8], the z-score is -0.725 (inactive).

Turning to `COC(=O)CC=C[C@@H](C)[C@@H](C=NOC(C)CN1CCCCc2nc(C)c(C)cc21)OC` (stereo not given in full), the composite z-score in assay [1] is -0.0416; in assay [2], 2.43; in assay [3] it was -0.175; in [4], -0.425; in assay [5], -0.229; in [6], 0.33. Moreover, the composite z-score in [7] was 0.987; in [9] it was 0.286; in assay [10], -0.206. Further, the z-score in assay [8] was 0.739 (inactive).

With `CCN1C(=O)[C@H]2[C@@H]3C(=CC[C@H]2C1=O)C(=O)[C@H]1O[C@H]1[C@H]3O`, the composite z-score in assay [1] was -0.538; in [2], -0.0147; in assay [3], -0.0996; in assay [4], 0.465; in [5], 0.613; in assay [6] it was 0.0141. The composite z-score in assay [7] was 0.73; in [9], 0.167; in [10] it was -0.0346. In assay [8], the z-score is -2.63 (inactive).

Take `COC(=O)[C@H](C)NC(=O)CCC1CC(OC(=O)NCc2cccc3ccccc23)CC2(CCCC(COC(=O)NCCc3ccccc3OC)O2)O1` (stereo not given in full): the composite z-score was -0.629 in assay [1]; 0.0902 in assay [2]; -0.076 in assay [3]; 0.612 in assay [4]; 1.24 in [5]; 1.15 in assay [6]. Besides, the figures for the composite z-score in [7], in assay [9] and in [10] were 1.21, 0.573 and 0.24, respectively. For the same compound, the z-score in assay [8] was 2.21 (inactive).

Regarding `CCOC(=O)CCN1C(=O)[C@H]2[C@@H]3C(=CC[C@H]2C1=O)C(=O)[C@H]1O[C@H]1[C@H]3O`, the composite z-score in [1] is -0.128; in [2] it was -0.42; in assay [3], -0.137; in assay [4], -0.199; in assay [5] it was -0.582; in [6], -0.426. For the same compound, the composite z-score in assay [7] is 0.503; in assay [9], -0.481; in [10], -0.137. Also, in [8], the z-score is -2.91 (inactive).

For the compound `COc1ccc(COC(=O)NN=C2C[C@@H](O)[C@@H](O)[C@@H]3[C@@H]4C(=O)N(Cc5ccccc5)C(=O)[C@@H]4CC[C@@H]23)cc1`, the composite z-score in assay [1] is -0.512; in [2], -0.0209; in assay [3], -0.0286; in assay [4], 0.291; in assay [5] it was 0.383; in [6] it was -0.271. For the same compound, the composite z-score in [7] was -0.214; in [9], 0.268; in assay [10], 0.0183. The z-score in assay [8] was 0.364 (inactive).

In the case of `O=C1[C@H]2[C@H]3[C@H](O)[C@H](O)CC(=NOC[C@@H](O)COCc4ccco4)[C@@H]3CC[C@H]2C(=O)N1Cc1ccccc1`, the composite z-score in [1] was -0.645; in assay [2] it was 0.389; in assay [3], -0.171; in assay [4], -0.0702; in assay [5] it was 0.0535; in assay [6] it was 0.39. Further, the composite z-score is 1.24 in [7], 0.248 in [9] and -0.115 in assay [10]. In addition, the z-score in assay [8] was 0.668 (inactive).

Regarding `COC(=O)[C@@H]1CC[C@H](C)[C@@H](c2ccc(Br)cc2)N1`, the composite z-score in assay [1] was 1.1; in assay [2], -0.288; in assay [3], 0.0499; in [4], 0.169; in assay [5] it was -0.208; in assay [6], 0.153. Moreover, the composite z-score is -0.201 in assay [7], -0.155 in assay [9] and 0.842 in assay [10]. Moreover, in assay [8], the z-score is -0.382 (inactive).

Turning to `COc1cccc([C@H]2Oc3ccc(OC)cc3C(=NOCC[C@@H]3C=C[C@H](OC(C)=O)[C@@H](COC(C)=O)O3)[C@@H]2O)c1`, the composite z-score in assay [1] was -0.478; in assay [2] it was 0.459; in assay [3], -0.017; in assay [4] it was 0.577; in [5], 0.895; in assay [6], 1.28. The composite z-score was 0.773 in assay [7], 0.366 in assay [9] and -0.21 in assay [10]. In assay [8], the z-score is 1.52 (inactive).

On to `CCOC(=O)[C@H](Cc1ccccc1)NC(=O)CCC1CC(OC(=O)NCc2cccc3ccccc23)CC2(CCCC(COC(=O)NCCOc3ccccc3)O2)O1` (stereo not given in full), for which the composite z-score is -0.591 in [1]; 0.618 in [2]; -0.105 in [3]; 0.133 in [4]; 0.863 in assay [5]; 0.972 in assay [6]. In addition, the composite z-score in assay [7] turned out to be 0.898; in [9], 0.214; in assay [10], 0.204. The z-score in assay [8] is 0.688 (inactive).

For `CC(CCC(=O)OC[C@H]1O[C@H](C#Cc2ccccc2)C=C[C@@H]1Oc1ccc(C)cc1)=NOC[C@@H](C)[C@H](OCc1ccccc1)C(C)C`, the composite z-score is -0.205 in [1]; -0.0926 in assay [2]; -0.121 in assay [3]; -0.122 in assay [4]; -0.67 in [5]; -1.01 in assay [6]. Further, the results for the composite z-score in [7], in assay [9] and in [10] were -1.05, -0.114 and -0.175, respectively. The z-score in assay [8] was -0.234 (inactive).

With `CC(C)(C)N1C(=O)[C@H]2[C@H]3[C@H](O)[C@H](O)CC(=NOC[C@@H](O)COCc4ccco4)[C@@H]3CC[C@H]2C1=O`, the composite z-score is 0.812 in assay [1]; 0.152 in [2]; -0.0193 in assay [3]; 0.112 in [4]; 0.0503 in [5]; -0.0263 in [6]. Besides, the values for the composite z-score in [7], in assay [9] and in assay [10] were -0.214, -0.0115 and -0.0994, respectively. Besides, the z-score in [8] was 0.528 (inactive).

Values taken from PubChem BioAssay.
